Out of some 47,000 compounds screened, about 200 (0.43%) were called active. Another 1% or so got no clear call; they are omitted.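 The calls were made as follows: active = inhibition of aggregate fluorescence above about 70%, also judged a hit by eye on the cell image (limit read from the data, passing the limit was not always enough); inconclusive = no rule stated for this call; inactive = not judged a hit on image review.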 For the sample, actives were picked, then their nearest neighbours and some compounds at random.
test: removal of polyQ htt aggregates in HeLa – imaging, HeLa Exon1htt(103Q)mCFP, confocal imaging, primary screen (AID 853); conditions: aggregate imaging, at 1.5 µM; fraction fluorescence in grains: measured here: aggregate grain fluorescence fraction, stronger effect = lower value; inhibition: stronger effect = higher value, zero = plate's median compound well;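 also: cells exposed to compound for three days before fixation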

Question: What does the source list for `C=CCn1c(CSc2nc3ccccc3s2)nnc1SCC(=O)NCc1ccco1`?
Answer: fraction fluorescence in grains: 28.7; inhibition: 26.8% (inactive)

Question: With `Cc1ccc(C2C(C#N)C(C#N)N3CCCN23)cc1` (stereo not given) as the molecule, how does the fraction fluorescence in grains read?
Answer: The fraction fluorescence in grains was 23.7.

Question: What about the inhibition of the same molecule?
Answer: Its inhibition is 40.7% (inactive).

Question: Which results are given for `O=C(NCCSCc1ccccc1)c1ccc(Cl)c(S(=O)(=O)N2CCOCC2)c1`?
Answer: fraction fluorescence in grains: 25.6; inhibition: -28.1% (inactive)

Question: What does the source list for `COc1ccccc1-c1nnc(SCC(=O)Nc2ccccc2)o1`?
Answer: fraction fluorescence in grains: 4.28; inhibition: 73.5% (active)

Question: With `CN(C)/C=C(\C#N)C(=O)c1cccnc1Oc1cccc(F)c1` as the molecule, how does the fraction fluorescence in grains read?
Answer: Its fraction fluorescence in grains is 38.8.

Question: What about the inhibition of the same molecule?
Answer: The inhibition was -0.9% (inactive).

Question: Which fraction fluorescence in grains does the source give for `CC1=CC(C)(C)N(C(=O)CSc2nccn2C)c2cc(C)ccc21` here?
Answer: Its fraction fluorescence in grains is 13.3.

Question: What about the inhibition of the same molecule?
Answer: The inhibition was 26.1% (inactive).

Question: Which fraction fluorescence in grains does the source give for `Cc1noc(COc2ccccc2OCc2onc(C)c2Cl)c1Cl` here?
Answer: The fraction fluorescence in grains was 24.8.

Question: And the inhibition?
Answer: The inhibition was -49.4% (inactive).

Question: With `COc1ccc(N(CC(=O)NC2CCCCC2)C(=O)CNC(=O)c2ccco2)c(OC)c1` as the molecule, how does the fraction fluorescence in grains read?
Answer: The fraction fluorescence in grains was 22.1.

Question: What about the inhibition of the same molecule?
Answer: Its inhibition is -26.1% (inactive).

Question: Which fraction fluorescence in grains does the source give for `Cc1cccc2c(=O)n3c(nc12)CCCCC3` here?
Answer: The fraction fluorescence in grains was 18.2.

Question: And the inhibition?
Answer: The inhibition was 11% (inactive).

Question: For `COc1ccc(-n2c(C)csc2=S)cc1`, which fraction fluorescence in grains is on record?
Answer: Its fraction fluorescence in grains is 15.4.

Question: And the inhibition?
Answer: Its inhibition is 22.6% (inactive).

Question: For `Cc1ccc(NC(=O)CSCC(=O)N2CCOCC2)cc1`, which fraction fluorescence in grains is on record?
Answer: The fraction fluorescence in grains was 29.1.

Question: What about the inhibition of the same molecule?
Answer: Its inhibition is -41.8% (inactive).

Question: For `CSc1ccc(-c2c(C#N)c(N)nc3c2c(C)nn3-c2ccccc2)cc1`, which fraction fluorescence in grains is on record?
Answer: Its fraction fluorescence in grains is 47.5.

Question: What about the inhibition of the same molecule?
Answer: The inhibition was -12.6% (inactive).

Question: For `COc1ccc(OC)c(/C=N/NC(=O)CSc2nnc(C)n2-c2ccccc2)c1`, which fraction fluorescence in grains is on record?
Answer: The fraction fluorescence in grains was 32.4.

Question: And the inhibition?
Answer: Its inhibition is -7.5% (inactive).

Question: Which fraction fluorescence in grains does the source give for `CCC(c1nnnn1Cc1ccco1)N(Cc1cc2cc(OC)ccc2[nH]c1=O)C1CCCCC1` (stereo not given) here?
Answer: Its fraction fluorescence in grains is 12.1.

Question: And the inhibition?
Answer: Its inhibition is 36.8% (inactive).

Question: Which fraction fluorescence in grains does the source give for `CCCc1nc2ccccc2c(C(=O)OCc2nnc(-c3cc(OC)c(OC)c(OC)c3)o2)c1CC` here?
Answer: The fraction fluorescence in grains was 19.4.

Question: What about the inhibition of the same molecule?
Answer: Its inhibition is -8% (inactive).

Question: With `Cn1sc(NC(=O)c2ccccc2)nc1=O` as the molecule, how does the fraction fluorescence in grains read?
Answer: Its fraction fluorescence in grains is 24.3.

Question: And the inhibition?
Answer: The inhibition was -16.8% (inactive).

Question: For `Cc1cc(C)cc(NC(=O)c2cccc(NC(=O)C3C4CC5OC(=O)C3C5C4)c2)c1` (stereo not given), which fraction fluorescence in grains is on record?
Answer: Its fraction fluorescence in grains is 31.

Question: What about the inhibition of the same molecule?
Answer: Its inhibition is -31.4% (inactive).

Question: For `Cc1ccc(CCN2CC(C(=O)O)CC2=O)cc1` (stereo not given), which fraction fluorescence in grains is on record?
Answer: The fraction fluorescence in grains was 14.7.

Question: What about the inhibition of the same molecule?
Answer: The inhibition was 30.2% (inactive).

Question: Which fraction fluorescence in grains does the source give for `COc1ccc(C(=O)NC(=S)Nc2ccccc2N2CCN(S(C)(=O)=O)CC2)cc1OC` here?
Answer: Its fraction fluorescence in grains is 62.3.

Question: What about the inhibition of the same molecule?
Answer: The inhibition was -41.7% (inactive).

Question: What does the source list for `COCCN(C(=O)c1ccco1)c1nnc(-c2ccc(OC)cc2)s1`?
Answer: fraction fluorescence in grains: 39.8; inhibition: -2.8% (inactive)

Question: With `COc1ccc2c3c(c(=O)oc2c1OCC(=O)C(C)(C)C)CCCC3` as the molecule, how does the fraction fluorescence in grains read?
Answer: The fraction fluorescence in grains was 20.5.

Question: What about the inhibition of the same molecule?
Answer: The inhibition was -3.3% (inactive).

Question: With `Cn1c(CO)cnc1SCc1ccccc1` as the molecule, how does the fraction fluorescence in grains read?
Answer: Its fraction fluorescence in grains is 10.9.

Question: What about the inhibition of the same molecule?
Answer: Its inhibition is 71.7% (active).

Question: For `Cc1ccccc1CS(=O)(=O)CC1(O)CCN(C(=O)c2cccc(C(F)(F)F)c2)CC1`, which fraction fluorescence in grains is on record?
Answer: Its fraction fluorescence in grains is 32.9.

Question: And the inhibition?
Answer: Its inhibition is 14.5% (inactive).

Question: What does the source list for `Cc1nc(-c2ccccc2)sc1-c1nc(-c2ccccc2)ncc1S(=O)(=O)c1ccccc1`?
Answer: fraction fluorescence in grains: 41.3; inhibition: 7.6% (inactive)

Question: Which results are given for `O=C(CN1CCOCC1)Nc1c(-c2ccccc2)c2cc(Br)ccc2[nH]c1=O`?
Answer: fraction fluorescence in grains: 37.2; inhibition: 15.7% (inactive)
